Screens: PubChem, National Center for Advancing Translational Sciences (NCATS)
Hits are enriched below; roughly 10% of the tested compounds scored in any of these assays.
BAZ2B inh: blocks human BAZ2B; hit rate 4.4% among 360,000; Potency, µM (doses to about 114 µM), for the others: top-dose activity change, negative = inhibition, most hits filed as inhibitors; Q9UIF8; AID 504333; AlphaScreen BAZ2B-H3K14Ac peptide displacement; further: potency means the concentration at half of the fitted maximal effect; on the % scale 0 is the no-effect control and ±100 the full control effect; nearly all actives have a fitted effect of over 60% in size
Target sequence (Q9UIF8 whole entry, looked up): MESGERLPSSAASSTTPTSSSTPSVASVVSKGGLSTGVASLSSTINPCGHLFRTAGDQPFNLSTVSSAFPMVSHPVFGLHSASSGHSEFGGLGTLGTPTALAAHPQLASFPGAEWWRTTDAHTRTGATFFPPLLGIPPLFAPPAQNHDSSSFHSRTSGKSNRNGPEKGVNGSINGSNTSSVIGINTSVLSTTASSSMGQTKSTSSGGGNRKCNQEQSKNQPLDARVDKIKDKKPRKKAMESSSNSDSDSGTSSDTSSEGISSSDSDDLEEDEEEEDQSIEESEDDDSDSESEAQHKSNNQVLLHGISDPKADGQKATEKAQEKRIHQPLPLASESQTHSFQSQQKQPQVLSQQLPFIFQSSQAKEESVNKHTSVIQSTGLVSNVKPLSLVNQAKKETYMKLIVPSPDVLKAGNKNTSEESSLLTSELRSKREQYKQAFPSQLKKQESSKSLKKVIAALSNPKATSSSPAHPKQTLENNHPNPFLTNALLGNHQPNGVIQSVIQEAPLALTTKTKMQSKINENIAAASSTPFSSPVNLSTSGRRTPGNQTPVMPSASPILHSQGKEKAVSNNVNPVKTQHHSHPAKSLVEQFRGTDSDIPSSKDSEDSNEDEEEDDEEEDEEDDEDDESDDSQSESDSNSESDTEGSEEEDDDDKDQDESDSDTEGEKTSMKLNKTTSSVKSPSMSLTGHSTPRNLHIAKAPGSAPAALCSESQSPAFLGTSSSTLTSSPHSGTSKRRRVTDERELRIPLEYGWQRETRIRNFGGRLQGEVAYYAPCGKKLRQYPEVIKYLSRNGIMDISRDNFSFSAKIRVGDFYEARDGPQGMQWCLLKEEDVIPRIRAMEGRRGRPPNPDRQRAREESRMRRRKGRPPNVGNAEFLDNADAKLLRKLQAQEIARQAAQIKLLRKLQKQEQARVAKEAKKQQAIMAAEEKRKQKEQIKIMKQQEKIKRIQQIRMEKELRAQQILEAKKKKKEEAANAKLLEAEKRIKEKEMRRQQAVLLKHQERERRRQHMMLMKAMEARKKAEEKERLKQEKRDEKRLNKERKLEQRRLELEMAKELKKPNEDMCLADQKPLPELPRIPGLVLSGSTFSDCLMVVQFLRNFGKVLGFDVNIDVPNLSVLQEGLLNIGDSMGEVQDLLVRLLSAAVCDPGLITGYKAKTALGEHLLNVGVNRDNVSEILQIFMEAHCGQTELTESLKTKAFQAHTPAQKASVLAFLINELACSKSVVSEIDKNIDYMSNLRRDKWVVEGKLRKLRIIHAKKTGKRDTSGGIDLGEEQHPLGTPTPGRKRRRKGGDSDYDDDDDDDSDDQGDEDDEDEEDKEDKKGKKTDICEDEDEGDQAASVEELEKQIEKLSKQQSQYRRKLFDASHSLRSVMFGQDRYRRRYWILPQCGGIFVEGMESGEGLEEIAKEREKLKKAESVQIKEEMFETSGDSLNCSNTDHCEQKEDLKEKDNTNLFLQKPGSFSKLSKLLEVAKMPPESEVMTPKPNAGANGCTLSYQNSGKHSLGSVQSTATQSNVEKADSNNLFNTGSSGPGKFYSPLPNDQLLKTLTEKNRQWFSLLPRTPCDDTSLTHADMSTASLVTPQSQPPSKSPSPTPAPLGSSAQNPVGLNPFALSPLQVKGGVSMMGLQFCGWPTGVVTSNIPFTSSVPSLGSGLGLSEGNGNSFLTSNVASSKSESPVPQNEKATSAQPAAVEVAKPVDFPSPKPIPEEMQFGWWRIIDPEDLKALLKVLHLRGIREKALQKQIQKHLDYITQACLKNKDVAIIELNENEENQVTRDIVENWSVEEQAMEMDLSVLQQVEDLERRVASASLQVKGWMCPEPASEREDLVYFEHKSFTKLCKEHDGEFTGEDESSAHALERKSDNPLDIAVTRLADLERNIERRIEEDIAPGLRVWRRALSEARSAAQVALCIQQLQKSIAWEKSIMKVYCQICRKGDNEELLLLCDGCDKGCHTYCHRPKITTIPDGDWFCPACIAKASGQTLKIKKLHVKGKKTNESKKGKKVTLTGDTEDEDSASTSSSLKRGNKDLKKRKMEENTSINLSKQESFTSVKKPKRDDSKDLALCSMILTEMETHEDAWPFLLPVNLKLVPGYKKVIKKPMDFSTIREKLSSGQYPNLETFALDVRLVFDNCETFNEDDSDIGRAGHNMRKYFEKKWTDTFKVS
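AlphaScreen displacement of biotin-H3(5-23)K14Ac peptide (50 nM final) from BAZ2B (50 nM final) in PBS pH 7.4, 0.01% Tween-20; complex preformed 30 min RT, then compounds (top 110 uM) 30 min RT, beads 20 min dark.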
CtBP-E1A inh: CtBP/E1A binding inhibition. activity change, % (no concentration beside the values). AlphaScreen GST-E1A/His-CtBP binding, 1536-well; active compounds read low. hit rate 0.49% among 340,000; in the data active means activity change below about -65%; inconclusive means mostly about -30% to -63%; further: on the % scale 0 is the no-effect control and ±100 the full control effect
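GST-E1A and His-tagged CtBP (125 nM each as 5X stock) were preincubated with pin-transferred compound for 2 h at 37 °C in the dark, then glutathione donor and nickel acceptor beads were added for 1 h before AlphaScreen reading.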
JMJD2A Tudor inh: JMJD2A Tudor domain (human) inhibition; hit rate 4.4% among 390,000; Potency, µM (titrated, usually from 114 µM), for the others: at the top dose activity change, negative = inhibition, hits mostly inhibitors; AlphaScreen JMJD2A-Tudor / H3K4me3 peptide binding; O75164; further: potency means the concentration at half of the fitted maximal effect; on the % scale 0 is the no-effect control and ±100 the full control effect; nearly all actives have a fitted effect of over 50% in size
G9a block: inhibitors of human histone lysine methyltransferase G9a; Q96KQ7; hit rate 8.8% among 350,000; G9a H3K9 monomethylation, AlphaScreen, 2 h; Potency, µM (titrated, usually from 102 µM), without a hit: at the top dose activity, negative = inhibition, most hits filed as inhibitors; AID 504332; further: potency means the concentration at half of the fitted maximal effect; on the % scale 0 is the no-effect control and ±100 the full control effect; nearly all actives have a fitted effect of over 75% in size
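Step 1: enzyme (final 20 nM) with compound, 15 min RT. Step 2: substrate peptide 500 nM and SAM 20 uM, 2 h RT. Step 3: anti-H3K9me1 antibody and AlphaScreen beads, 10 min, then plate read.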
Six1-Eya2 blk: inhibitors of human Six1/Eya2 interaction; Q15475+O00167; AlphaScreen GST-Six1/His-Eya2 binding, biochemical; active compounds read low; AID 651725; hit rate 0.56% among 360,000; activity change, % (test concentration not listed); in the data active means activity change below about -65%; inconclusive means mostly about -30% to -63%; further: on the % scale 0 is the no-effect control and ±100 the full control effect
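AlphaScreen with GST-Six1 and His-Eya2 (5X mix: 250 nM and 500 nM), glutathione donor and nickel acceptor beads; buffer 50 mM Tris pH 8.0, 300 mM NaCl, 1 mM TCEP; 1 h at 37 C in the dark.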
HP1b binding inh: blocks HP1-beta chromodomain binding to methylated histone tails | P83916 | AID 540317 | AlphaScreen HP1-beta / biotin-H3K9me3 peptide binding | Potency, µM (titrated, usually from 114 µM), for inactives: at the highest dose activity change, negative = inhibition, usual class: inhibitors | hit rate 0.56% among 390,000; further: potency means the concentration at half of the fitted maximal effect; nearly all actives have a fitted effect of over 70% in size
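AlphaScreen: HP1-beta (50 nM) preformed 30 min with biotin-H3(1-18)K9me3 peptide (50 nM) in PBS pH 7.4, 0.01% Tween-20. Compound added for 30 min at RT, then streptavidin donor/nickel chelate acceptor beads (10 ug/mL) for 30 min.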
An asterisk follows results filed as active; ? = inconclusive; · = no result shown; [ ] = remark or other dose. Unless noted, the call rests on the fitted dose curve; in most records, active means well fitted inhibition curve with a large enough effect; inconclusive means small, poorly fitted or top-dose-only effect; inactive means no such curve, though single readings can be large or run the other way.

SMILES | BAZ2B inh | CtBP-E1A inh | JMJD2A Tudor inh | G9a block | Six1-Eya2 blk | HP1b binding inh
CCCC(=O)OCCNc1cc(Sc2nccn2C)c2nonc2c1[N+](=O)[O-] | -24.6% | -1.5 | -16.0% | 28.2µM* | ? | -31.7%
CN1CCN(c2ccc(CNS(=O)(=O)Cc3cccc(C(F)(F)F)c3)cc2)CC1 | -15.7% | · | -10.3% | -7.0% | 0.6 | 29.8%
CN1CCN(C(=O)NC2CCCCC2)CC1 | 50.1µM* | 10.4 | 8.91µM* | 8.91µM* | 5.6 | ?
Cc1ccc(C)c(SCC(=O)OCC(=O)NCCNC(=O)COC(=O)CSc2cc(C)ccc2C)c1 | 2.8% | -2.6 | -24.5% | ? | 2.7 | -0.7%
COc1ccc(C(CC(=O)O)NC(=O)COc2cc(C)ccc2C)cc1OC (stereo not given) | · | -3.7 | -12.7% | 31.6µM* | 1.7 | 3.9%
Cc1nnc(SCC2=C(C(=O)O)N3C(=O)C(NC(=O)Cc4ccccc4)C3SC2)s1 (stereo not given) | ? | · | -5.7% | ? | -8.1 | 34.9%
C[C@H](NC(=O)c1nc[nH]c1C(=O)N1CCNCC1)C(=O)OC(C)(C)C | 50.1µM* | 2.6 | 35.5µM* | ? | 0.9 | 16.2%
O=C(c1[nH]c(C(F)(F)F)nc1-c1ccccc1)N1CCc2ccccc2C1 | · | 4.1 | · | · | -1.6 | ·
C/C(=N/NC(=O)c1nnn(-c2nonc2N)c1CSc1ccc(C)cc1)c1ccncc1 | · | 3.7 | · | · | 0.9 | ·
CCOc1ccc(S(=O)(=O)Nc2cccc(C(=O)N3CCN(c4ccc(OC)cc4)CC3)c2)cc1 | ? | -0.7 | ? | 11.2µM* | -8.3 | -11.7%
O=c1[nH]c(=S)[nH]c2c1C(c1ccc(Cl)cc1)OC(C1CCCCC1)C2 (stereo not given) | · | -1.7 | · | · | -2.3 | ·
Cc1ccc2nc3c(c(C(=O)O)c2c1)CCC3 | -31.8% | 9.3 | -29.7% | 50.1µM* | -5.1 | 4.0%
C/C(=N\N1CCN(C2c3ccccc3-c3ccccc32)CC1)c1ccco1 | ? | -18.4 | -28.9% | -16.6%[59 µM] | -17.8 | ?
NNC(=O)c1n[nH]c2c1CC(C1CCCCC1)CC2 (stereo not given) | 7.1% | -9.5 | -21.8% | 17.1%[2.33 µM] | 0.5 | 30.4%
C/C(=C\C(=O)c1ccccc1)Nc1ccc(N2CCOCC2)cc1 | -1.0% | -6.6 | -27.0% | 79.4µM* | -14.6 | 22.8%
COC(=O)c1ccc(C2Nc3ccc(/C(C)=N/NC(=O)C(OC)c4ccccc4)cc3C3C=CCC32)cc1 (stereo not given) | 56.2µM* | -20.2 | 79.4µM* | 7.08µM* | -11.6 | -20.7%
S=C(c1ccc2c(c1)OCO2)N1CCOCC1 | -22.8% | 7.0 | 2.7% | 31.6µM* | 6.9 | -5.8%
CC(C)CN1CC2(CCN(C(=O)c3ccco3)CC2)C1 | · | · | · | 1.1%[12.7 µM] | · | ·
CCc1ccccc1N(CC(=O)N1CCN(c2ccccc2)CC1)S(C)(=O)=O | · | -0.8 | 79.4µM* | -16.9%[59 µM] | -2.8 | -20.8%
Cn1cnc2cc(NCc3ccccc3O)ccc21 | -28.4% | · | -26.6% | -0.6% | -1.6 | 2.7%
CC(C)c1cc(/C=C(\C#N)C(=O)NCCCc2ccccc2)cc(C(C)C)c1O | · | · | · | 9.8%[59 µM] | · | ·
ON=C1c2ccccc2-c2ccccc21 | 4.8% | 0.2 | 3.2% | -0.5% | 2.8 | 29.3%
Cc1cc(C(=O)COC(=O)Cc2c(F)cccc2Cl)c(C)n1C | · | 10.4 | · | · | -5.1 | ·
COc1ccc(OCC(=O)NC(CC(=O)O)c2ccc(OC)c(OC)c2)cc1 (stereo not given) | · | 4.7 | -13.4% | -43.6% | 7.2 | 4.6%
CCOC(=O)c1c(C)[nH]c(C)c1S(=O)(=O)NCC(=O)Nc1ccc(C)c(N(C)C)c1 | -18.8% | · | -14.3% | -17.5%[59 µM] | · | 21.2%
SMILES | BAZ2B inh | CtBP-E1A inh | JMJD2A Tudor inh | G9a block | Six1-Eya2 blk | HP1b binding inh
CCOP(=O)(OCC)C(Nc1cccc([N+](=O)[O-])c1)c1ccc(N(C)C)cc1 (stereo not given) | 39.8µM* | · | 50.1µM* | ? | -7.1 | ?
COc1cc(C2C(C#N)=C(N)Oc3c2oc(CO)cc3=O)cc(OC)c1OC (stereo not given) | 1.3% | -1.6 | 7.08µM* | ? | -11.1 | -12.5%
CCOC(=O)c1cc2c(=O)n3cccc(C)c3nc2n(Cc2ccco2)c1=NC(=O)c1cccnc1 | 79.4µM* | -5.8 | ? | 8.1%[12.7 µM] | -10.3 | 15.3%
S=c1nc[nH]c2nc[nH]c12 | 35.5µM* | -2.8 | 3.98µM* | ? | -2.7 | -6.9%
Cc1ccc(C)c(N(C(=O)CS(=O)CC(=O)Nc2ccc3c(c2)OCO3)C(C)C(=O)NC2CCCC2)c1 (stereo not given) | -3.8% | 3.8 | -10.8% | ? | 5.5 | 41.3%
CN(C)c1ccc(CC2C(=O)Nc3ccccc32)cc1 (stereo not given) | ? | -9.9 | 7.08µM* | 3.16µM* | -9.8 | 28.2µM*
O=C(NS(=O)(=O)Nc1ccccc1)C1=C(N2CCCC2)COC1=O | · | · | 100µM* | · | 0.7 | 28.3%
Cc1cccc(N2CCN(C(=O)Cn3c(=O)c4cccn4c4ccc(F)cc43)CC2)c1C | -12.3% | · | -11.5% | -23.5%[59 µM] | · | 23.6%
Cc1cc(O)c(Oc2cc(C)cc(O)c2O)c(O)c1 | ? | -0.7 | 39.8µM* | 0.891µM* | -15.9 | ?
CC(N=Cc1cc([N+](=O)[O-])ccc1O)c1ccccc1 (stereo not given) | · | 5.8 | -11.4% | -33.6% | 3.3 | 24.6%
CCC(=O)Nc1cc(C)c(NC(=O)c2ccco2)cn1 | -23.7% | 5.6 | 0.6% | 0.0%[59 µM] | 10.9 | 34.4%
COc1ccccc1NC(=S)NCCSc1ccc(Cl)cc1 | -30.4% | 0.0 | -2.1% | -3.6% | 22.0 | 35.7%
O=C(NC(=S)Nc1ccc(N2CCOCC2)cc1)c1ccccc1 | ? | -13.2 | ? | 4.47µM* | -7.0 | ?
CCOC(=O)C1CCN(C(=O)Nc2ccc(OCc3ccccc3)cc2)CC1 | -0.3% | -3.9 | 1.4% | -8.0%[59 µM] | -2.2 | 17.6%
COc1ccc(C(=O)Oc2ccc(C(c3c(C)[nH][nH]c3=O)c3c(C)[nH][nH]c3=O)cc2OC)cc1 | ? | · | ? | -31.8%[59 µM] | · | 15.1%
CCN(CC)C(=O)Oc1ccc2c(c1)O/C(=C\c1ccco1)C2=O | 39.8µM* | -1.1 | ? | 25.1µM* | -5.4 | -18.6%
